From PubChem BioAssay (Tox21)
The source made the active and inactive calls. Entries that show only a call come without a potency. Calls follow the shape of the full dose curve.

Biological target: Muscarinic acetylcholine receptor M1 (Homo sapiens) (UniProt P11229)
Assay: Cholinergic receptor muscarinic 1 (CHRM1) small molecule agonists, cell-based qHTS assay (AID 1963589); also: nearly all actives have a fitted effect of over 35% in size
Conditions: CHRM1-CHO cells, agonist mode, calcium flux fluorescence; series mostly up to 76.8 µM
Method in brief: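 Fluorescent calcium dye reports M1 activation in stably transfected CHO cells. Compounds, 15 concentrations, added after 1 h dye loading at 37 C; kinetic reading at 1 sec intervals.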
Potency is read from the fitted curve at half-maximal effect.

Chain of Muscarinic acetylcholine receptor M1 (Homo sapiens) (P11229 whole entry, looked up): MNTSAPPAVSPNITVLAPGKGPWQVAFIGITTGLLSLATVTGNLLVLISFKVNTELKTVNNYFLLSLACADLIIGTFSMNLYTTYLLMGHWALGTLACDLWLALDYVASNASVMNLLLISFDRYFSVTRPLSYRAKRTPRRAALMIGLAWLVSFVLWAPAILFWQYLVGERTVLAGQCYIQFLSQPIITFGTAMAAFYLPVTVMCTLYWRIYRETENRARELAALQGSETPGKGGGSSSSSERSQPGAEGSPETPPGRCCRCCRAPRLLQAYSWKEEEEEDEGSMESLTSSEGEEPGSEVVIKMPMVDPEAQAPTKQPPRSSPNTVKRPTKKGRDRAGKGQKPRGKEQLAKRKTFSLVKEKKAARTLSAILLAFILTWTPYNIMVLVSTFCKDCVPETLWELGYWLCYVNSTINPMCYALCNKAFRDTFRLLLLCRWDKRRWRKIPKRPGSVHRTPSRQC

| SMILES | Potency |
| --- | --- |
| O=Cc1ccc(O)c(O)c1O | inactive |
| c1ccc2sc(SN3CCOCC3)nc2c1 | inactive |
| Cc1ccc([N+](=O)[O-])c(N)c1 | inactive |
| CCN(CC)c1ccc2c(-c3ccccc3C(=O)O)c3ccc(=[N+](CC)CC)cc-3oc2c1 | 43.6 µM (active) |
| CCCCCCCCCC(C)C=O (centres undefined) | inactive |
| CCC(Cl)CCC(Cl)C(Cl)CC(Cl)C(Cl)C(Cl)CCl (centres undefined) | inactive |
| OC[C@H]1O[C@@H](OCCc2ccc(O)cc2)[C@H](O)[C@@H](O)[C@@H]1O | inactive |
| CCc1ccc2c(c1)C(=O)c1ccccc1C2=O | inactive |
| CC(C)c1cccc(C(C)C)c1NC(=O)NS(=O)(=O)c1cc(C(C)(C)O)co1 | inactive |
| [Cl][Au]([Cl])[Cl] | inactive |
| CCc1oc2ccccc2c1C(=O)c1cc(I)c(O)c(I)c1 | inactive |
| C=C[Si]1(C)O[Si](C)(C=C)O[Si](C)(C=C)O[Si](C)(C=C)O1 (centres undefined) | inactive |
| CC1=CCC(C(C)C)C=C1 (centres undefined) | inactive |
| Oc1ccc(N=Nc2ccccc2)cc1 | inactive |
| Cc1ccc(Cl)cc1N | inactive |
| Oc1ccc(Cc2ccccc2)cc1 | inactive |
| Cc1cc(-c2ccc(N=Nc3cc(S(=O)(=O)O)c4ccccc4c3N)c(C)c2)ccc1N=Nc1cc(S(=O)(=O)O)c2ccccc2c1N | inactive |

| SMILES | Potency |
| --- | --- |
| CC[C@]12CCCN3CCc4c(n(c5ccccc45)C(=O)C1)[C@@H]32 | inactive |
| C=CCCCCCC | inactive |
| COC(=O)/C=C(\C)CCC=C(C)C | inactive |
| CCN(CCC#N)c1ccc(N=Nc2c(Cl)cc([N+](=O)[O-])cc2Cl)cc1 | inactive |
| CCCCCC[C@@H](O)C/C=C\CCCCCCCC(=O)OC | inactive |
| N=C(N)N | inactive |
| O=C(c1ccccc1)c1cc(Cl)ccc1O | inactive |
| O=C(O)C(=O)Cc1ccccc1 | inactive |
| NCCc1cnc[nH]1 | inactive |
| CC/C=C1/OC(=O)c2ccccc21 | inactive |
| COC(=O)CCCCCCCC(=O)OC | inactive |
| OCCN1CCN(CCO)CC1 | inactive |
| CC/C=C\CCCCCO | inactive |
| O=C(NOCC1CC1)c1ccc(F)c(F)c1Nc1ccc(I)cc1Cl | inactive |
| c1ccc(-c2nc3ccccc3[nH]2)cc1 | inactive |
| CC(=O)Nc1cccc(N)c1 | inactive |
| COc1ccc(C2CNC(=O)C2)cc1OC1CCCC1 (centres undefined) | inactive |
